Assay outcomes from PubChem BioAssay.
Rv3671c protease: Rv3671c (M. tuberculosis) protease inhibition; P9WHR9; inhibition, % at 5.96 µM; 320,000 compounds, 0.048% hits; AID 2606; in the data active = inhibition above about 38%;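 also: extracellular domain of Rv3671c used as enzyme; 0% = enzyme with DMSO and 100% = no enzyme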
GDH-TPI counter: GDH-TPI coupled enzyme inhibition counter-screen; GDH-TPI coupled enzyme counterscreen, NADH absorbance; inhibition, % at 4.8 µM; 360,000 compounds, 1.2% hits; in the data active = inhibition above about 30%;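 also: 0% = DMSO wells and 100% = wells lacking the enzyme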
RecA splice inh: Mtb RecA intein splicing inhibition. cell-free RecA intein splicing, fluorescence. inhibition, % (no concentration beside the values). 290,000 compounds, 0.75% hits. AID 2221; in the data active = inhibition above about 30%;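 also: 0% = vehicle wells and 100% = reference inhibitor control wells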
Target sequence (P9WHJ3 whole entry, looked up, canonical isoform): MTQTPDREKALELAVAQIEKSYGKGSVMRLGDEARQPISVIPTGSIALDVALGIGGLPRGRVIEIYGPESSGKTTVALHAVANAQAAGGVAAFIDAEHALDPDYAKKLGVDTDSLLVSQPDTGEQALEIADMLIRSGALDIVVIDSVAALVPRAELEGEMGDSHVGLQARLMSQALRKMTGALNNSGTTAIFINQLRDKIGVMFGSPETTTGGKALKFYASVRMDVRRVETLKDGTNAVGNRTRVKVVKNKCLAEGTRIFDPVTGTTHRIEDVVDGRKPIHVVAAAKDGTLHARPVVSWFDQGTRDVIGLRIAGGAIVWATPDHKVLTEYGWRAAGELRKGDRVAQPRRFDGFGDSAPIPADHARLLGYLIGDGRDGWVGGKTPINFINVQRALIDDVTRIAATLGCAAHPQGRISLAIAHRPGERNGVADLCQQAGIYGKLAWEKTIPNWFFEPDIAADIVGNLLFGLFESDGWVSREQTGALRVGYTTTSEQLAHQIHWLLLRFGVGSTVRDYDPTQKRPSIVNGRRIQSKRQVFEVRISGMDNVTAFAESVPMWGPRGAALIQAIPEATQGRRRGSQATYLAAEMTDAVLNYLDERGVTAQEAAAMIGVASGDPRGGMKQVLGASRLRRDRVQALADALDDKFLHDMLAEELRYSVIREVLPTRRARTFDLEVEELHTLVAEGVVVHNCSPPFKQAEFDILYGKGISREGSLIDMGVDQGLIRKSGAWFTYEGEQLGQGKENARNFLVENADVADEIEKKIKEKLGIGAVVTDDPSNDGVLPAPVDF
Mtb bLac sens: beta-lactam sensitization of Mtb H37Rv | M. tuberculosis H37Rv growth with meropenem, percent inhibition | inhibition, % at 25 µM | 330,000 compounds, 0.27% hits; call rule not given here;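 also: growth measured after seven days incubation then overnight dye step; 0% = bacteria only wells and 100% = bacteria with antibiotic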
UGM FP inh: inhibitors of M. tuberculosis UDP-galactopyranose mutase | inhibition, % at 10 µM | P9WIQ1 | 320,000 compounds, 0.06% hits | purified UGM, fluorescence polarization probe displacement; in the data active = inhibition above about 10%, passing the limit was not always enough
FBA Mtb inh: inhibitors of M. tuberculosis fructose-bisphosphate aldolase. P9WQA3. purified M. tuberculosis FBA, fluorescence read-out. inhibition, % at 1 µM. 360,000 compounds, 2.3% hits. AID 588726; in the data active = inhibition above about 27%;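 also: 0% = vehicle and 100% = reference inhibitor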
* hit, by the source's call; · = not tested or not shown; + = active, no number. Compounds with a hit are over-represented: about 4% of the library has one in this group of screens.

SMILES	Rv3671c protease	GDH-TPI counter	RecA splice inh	Mtb bLac sens	UGM FP inh	FBA Mtb inh
CC(C)N(C(=O)[C@H]1CC(CC(=O)NCc2cccc(C(F)(F)F)c2)C(=O)N2CCc3c([nH]c4ccccc34)[C@]12C)C(C)C (stereo partly drawn)	3.2	8.3	·	-8.0	3.2	-2.6
C=CCNc1ncnc2c1ncn2[C@H]1CN(CCc2ccccc2)C[C@@H](CO)O1	·	5.6	·	·	·	0.9
Cc1cc(=O)oc2cc(OCC(=O)N3CCN(C(C)c4ccccc4)CC3)c(Cl)cc12 (stereo not drawn)	2.9	3.2	·	0.2	-0.1	+
O=C(CCl)Nc1cccc(-c2cnc3ccccc3n2)c1	-16.1	11.3	46.0*	98.1	-2.0	4.0
Cc1ccc(-n2c(N)c(S(=O)(=O)c3ccccc3)c3nc4ccccc4nc32)cc1	-3.1	7.0	0.8	1.8	1.0	33.1*
COC(=O)C1=CN(Cc2ccc(OC)c(OC)c2)C=C(C(=O)OC)C1c1cccc(F)c1	-0.1	0.7	·	-10.0	0.4	123.3*
COc1ccc(S(=O)(=O)N2CCOCC2)cc1NC(=O)c1ccc(SC)cc1OC	·	-4.0	·	·	·	1.4
C[C@H](N)C(=O)N1CCC(C(=O)N[C@@H](Cc2ccccc2)C(=O)Nc2ccc(F)cc2)CC1	3.3	8.8	·	-12.4	-0.6	4.0
CCc1[nH]nc2c1C(c1cccnc1)C(C#N)=C(N)O2 (stereo not drawn)	-5.6	10.8	44.8*	-3.7	0.9	2.9
CCc1ccc(C(=O)Cn2ncc(Cl)c(Cl)c2=O)cc1	-9.3	8.6	15.1	91.4	1.1	1.9
Cc1cc(C)n2nc(SCC(=O)Nc3ccccc3C)nc2n1	8.4	5.2	-4.5	3.0	-2.3	2.1
Cc1cc(=O)oc2cc(O)cc(OCc3ccccc3)c12	·	31.0*	·	·	·	+
CCCC1S/C(=N/N=C/c2cccs2)NC1=O (stereo not drawn)	-1.9	28.0	-0.7	39.3	0.1	-1.8
CCCCN(C=O)c1c(CC)nc2ccc(C(=O)N3CCN(c4ccccc4)CC3)cn12	·	-4.8	·	·	·	-1.2
CCc1cc(=O)oc2c3c(cc(OCC(=O)NCc4cccnc4)c12)OC(C)(C)CC3	-6.3	3.9	4.7	-3.9	3.2	+
COc1cc(C(=O)Nc2cccc(-c3cn4cccnc4n3)c2)cc(OC)c1OC	-13.5	7.9	3.9	·	-2.4	+
CCCCNC(=O)c1ccc(Cc2cn(C)c3ccccc23)nc1	·	9.3	·	·	·	1.2
COC(=O)C1=C(C)NC2=C(C(=O)CC(C)(C)C2)C1c1cn(Cc2ccc(Br)cc2)nc1-c1ccccc1 (stereo not drawn)	-21.4	20.5	-19.0	2.2	0.8	19.1
CC(=O)Nc1cccc(-c2nc3ccc(NC(C)=O)cc3[nH]2)c1	1.9	16.1	-0.4	-10.9	0.5	+
O=C(OCC(=O)N1CCN(C(=O)COC(=O)c2ccccc2NCCO)CC1)c1ccccc1NCCO	·	8.0	·	·	·	161.7*
O=C1C[C@@H]2c3c(cccc3CN1Cc1ccc(F)cc1)C[C@@H](O)[C@H]2O	-6.3	2.6	·	0.4	-2.5	0.9
O=C(Nc1ccc2ccccc2c1)c1cnccn1	-9.0	10.1	4.8	82.8	1.6	2.5
CCN(CC)C(=O)CSc1n[nH]c(=O)n1CCc1ccccc1	6.5	-3.0	-1.7	3.3	-2.1	148.2*
Cc1ccc([C@H]2C(C(=O)O)=CC[C@@H](c3ccc(C)cc3)N2S(=O)(=O)c2ccccc2C)cc1	1.4	3.8	·	5.2	·	-1.0
COc1cccc(OCC(O)CN2CCC(CN3C(=O)c4cccc5cccc(c45)C3=O)CC2)c1 (stereo not drawn)	-1.5	12.3	-5.4	81.1	0.3	19.7
SMILES	Rv3671c protease	GDH-TPI counter	RecA splice inh	Mtb bLac sens	UGM FP inh	FBA Mtb inh
CCOC(=O)Nc1ccc2c(C)cc(=O)oc2c1	5.5	28.9	-2.9	19.0	0.0	199.3*
O=C(COC(=O)c1cc[n+]([O-])cc1)Nc1cc([N+](=O)[O-])ccc1Cl	-1.7	5.6	3.6	-10.9	-0.1	-2.2
CCCCOCCCn1c(-c2ccco2)nc2nc3ccccc3nc21	0.9	28.9	-200.1	99.5	-2.7	+
Cc1onc(-c2ccccc2Cl)c1C(N)=O	-6.2	-0.8	-0.6	-6.8	-0.2	0.1
CCS/C(N)=N/N=C/c1cc(C)ccc1O	-2.6	23.0	-2.0	99.8	-6.7	1.7
O=[N+]([O-])c1cc(-n2cnnn2)c(O)c([N+](=O)[O-])c1	10.3	31.1*	2.1	-6.0	1.1	-3.1
CCOc1ccccc1-c1cnc(NC)cn1	·	19.0	·	·	·	+
Cc1ccc(S(=O)(=O)CCC(=O)Oc2ccc3c(C)cc(=O)oc3c2)cc1	2.7	8.4	-5.4	-6.3	-0.4	+
O=C(NN=C(c1ccccc1)c1ccccn1)c1ccccc1	6.3	7.8	·	98.0	1.7	-3.5
CCc1nnc(NC(=O)c2ccc(Br)o2)s1	3.3	16.2	-0.6	-3.8	2.2	2.7
O=C(COc1ccc2ccc(=O)oc2c1)N1CCN(C(=O)C2COc3ccccc3O2)CC1 (stereo not drawn)	-0.2	16.2	0.8	-8.6	0.3	22.5
O=C(NCCCN1CCOCC1)c1ccc(CNS(=O)(=O)c2ccc(F)cc2)cc1	5.8	11.4	0.8	-4.1	-0.6	2.3
CCOC(=O)/C(C#N)=C/N=c1ccc(C)cn1C	0.8	39.3*	-3.6	-1.7	2.7	1.9
CCOC(=O)Cc1cc(=O)n2[nH]cc(-c3cccc(Br)c3)c2n1	-15.2	8.3	1.1	-9.8	-3.1	26.3
Cc1ccc(C(=O)N/N=C\c2ccc[nH]2)cn1	-6.2	47.0*	0.1	2.4	1.1	-1.1
C=CC(=O)N1C/C(=C/c2ccccc2)C(=O)/C(=C\c2ccccc2)C1	·	31.6*	·	·	·	1.4
COc1ccc(/C=C(\C#N)C(=O)N2CCOCC2)cc1Br	2.1	37.1*	-3.9	1.6	·	1.5
CCCOc1ccc2cc(-c3ccccn3)c(=O)oc2c1	8.8	14.3	-11.6	-0.5	-1.6	+
Cc1cc([N+](=O)[O-])nn1Cc1ccc(C(=O)N/N=C/c2ccccc2)cc1	-1.9	7.2	-3.6	-2.1	1.5	0.0
CCN(CC)c1ccc(/C=N/N2CCN(c3ccccc3OC)CC2)cc1	7.1	37.1*	0.0	-27.2	-1.5	1.0
Cc1cc(C)c(S(=O)(=O)n2c([N+](=O)[O-])cnc2C)cc1C	1.7	6.4	-1.1	11.6	10.0*	0.3
Cc1c(C)c2cc(Cl)c(O)c(CN3CCN(C)CC3)c2oc1=O	0.9	27.7	·	-1.4	2.9	+
CC(C)Cn1c(-c2cccs2)nc2nc3ccccc3nc21	-8.3	19.1	-119.4	4.0	-0.3	+
COc1ccc(/C=C2\CCn3c2nc2ccccc2c3=O)cc1OC	-7.8	9.4	·	3.5	0.1	-1.4
Cc1ccc2nc(C)c(C(=O)N/N=C/c3ccccc3[N+](=O)[O-])cc2c1	0.9	3.0	-2.6	-2.2	-1.4	-4.9
